From PMC7862700, “An all-to-all approach to the identification of sequence-specific readers for epigenetic DNA modifications on cytosine”

Experiments:
Test in all cases: DAPPL (digital affinity profiling via proximity ligation, sequencing); 10 mM Tris-HCl pH 7.5, 50 mM NaCl, 1 mM DTT, 4% glycerol, room temperature, 30 min; GST-TFs on glutathione beads, 16-mer random dsDNA library, 0.1% formaldehyde crosslink after washing; high values mean tight binding
Settings in all cases: protein: recombinant; tags: N-terminal GST; dsDNA, one strand shown
[1] = target: T1, FLI1 (Homo sapiens, UniProt Q01543 1-452)
T1 sequence: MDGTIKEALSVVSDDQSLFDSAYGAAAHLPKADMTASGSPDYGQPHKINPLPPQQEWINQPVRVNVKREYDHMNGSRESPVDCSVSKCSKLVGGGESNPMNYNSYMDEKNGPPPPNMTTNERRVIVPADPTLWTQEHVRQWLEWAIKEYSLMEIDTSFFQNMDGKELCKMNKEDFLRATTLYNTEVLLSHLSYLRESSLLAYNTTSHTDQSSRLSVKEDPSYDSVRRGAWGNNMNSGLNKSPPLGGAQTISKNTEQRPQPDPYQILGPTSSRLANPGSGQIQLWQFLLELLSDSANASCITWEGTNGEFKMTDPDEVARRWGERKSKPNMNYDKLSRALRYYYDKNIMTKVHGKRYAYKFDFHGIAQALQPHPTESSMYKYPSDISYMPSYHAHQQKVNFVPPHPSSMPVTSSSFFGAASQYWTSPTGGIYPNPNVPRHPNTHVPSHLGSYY
How it was run: (§1)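 Human transcription factors carrying a GST fusion were produced in yeast, bound to glutathione beads, tagged with DNA barcodes and pooled together with a tag-only sample. Each pool was held with 200 nmole of a random double-stranded 16-mer DNA library in Tris/NaCl/DTT/glycerol buffer for 30 min at room temperature, then washed, crosslinked in 0.1% formaldehyde, proximity-ligated with BsaI/T4 ligase (1 h, 37 °C), PCR-amplified and sequenced on an Illumina NextSeq500. Binding signal is the read frequency of each hexamer for a given factor divided by its frequency in the tag-only sample.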

[2] = target: T2, ELK1 (Homo sapiens, UniProt P19419 1-428)
T2 sequence: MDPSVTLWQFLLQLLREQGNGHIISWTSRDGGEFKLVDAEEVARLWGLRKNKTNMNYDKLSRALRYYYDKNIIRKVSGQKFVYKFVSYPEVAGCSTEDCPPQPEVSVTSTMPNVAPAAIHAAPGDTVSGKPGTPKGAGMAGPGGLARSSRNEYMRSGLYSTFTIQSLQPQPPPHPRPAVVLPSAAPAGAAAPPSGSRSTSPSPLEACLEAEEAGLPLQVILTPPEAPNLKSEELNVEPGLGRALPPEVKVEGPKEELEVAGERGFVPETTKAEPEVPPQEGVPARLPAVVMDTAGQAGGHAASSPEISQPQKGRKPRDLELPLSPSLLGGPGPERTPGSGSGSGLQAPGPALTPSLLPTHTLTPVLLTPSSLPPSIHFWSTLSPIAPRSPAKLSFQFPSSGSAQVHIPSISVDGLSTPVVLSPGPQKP
How it was run: as §1

[3] = target: T3, GABPA (Homo sapiens, UniProt Q06546 1-454)
T3 sequence: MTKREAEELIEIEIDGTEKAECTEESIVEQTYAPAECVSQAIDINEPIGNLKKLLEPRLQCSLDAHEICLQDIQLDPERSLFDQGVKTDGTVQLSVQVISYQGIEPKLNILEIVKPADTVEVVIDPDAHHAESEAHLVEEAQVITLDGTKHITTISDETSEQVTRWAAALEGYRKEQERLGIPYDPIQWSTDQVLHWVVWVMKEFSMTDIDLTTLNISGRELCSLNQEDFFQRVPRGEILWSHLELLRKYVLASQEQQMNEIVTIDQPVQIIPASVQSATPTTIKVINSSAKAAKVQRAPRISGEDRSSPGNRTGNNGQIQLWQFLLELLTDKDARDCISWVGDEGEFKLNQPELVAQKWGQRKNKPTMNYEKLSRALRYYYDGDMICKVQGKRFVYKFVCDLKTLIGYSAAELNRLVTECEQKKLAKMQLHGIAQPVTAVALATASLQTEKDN
How it was run: as §1

[4] = target: T4, ERG (Homo sapiens, UniProt P11308 1-479)
T4 sequence: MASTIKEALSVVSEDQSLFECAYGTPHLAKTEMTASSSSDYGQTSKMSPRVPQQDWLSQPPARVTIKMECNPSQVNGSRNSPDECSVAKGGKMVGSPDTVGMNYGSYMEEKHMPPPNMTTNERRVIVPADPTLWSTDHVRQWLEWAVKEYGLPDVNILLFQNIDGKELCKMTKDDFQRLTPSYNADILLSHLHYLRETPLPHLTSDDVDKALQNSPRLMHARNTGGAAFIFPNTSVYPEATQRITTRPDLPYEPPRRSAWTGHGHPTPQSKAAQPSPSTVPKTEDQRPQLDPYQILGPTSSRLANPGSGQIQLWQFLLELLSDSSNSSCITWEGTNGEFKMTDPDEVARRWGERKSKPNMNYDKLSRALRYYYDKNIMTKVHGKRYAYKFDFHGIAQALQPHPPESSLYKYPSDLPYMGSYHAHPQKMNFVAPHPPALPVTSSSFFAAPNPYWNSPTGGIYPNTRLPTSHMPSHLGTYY
How it was run: as §1

[5] = target: ELF1 (Homo sapiens, UniProt P32519 1-619)
How it was run: as §1

[6] = target: T5, EHF (Homo sapiens, UniProt Q9NZC4 1-300)
T5 sequence: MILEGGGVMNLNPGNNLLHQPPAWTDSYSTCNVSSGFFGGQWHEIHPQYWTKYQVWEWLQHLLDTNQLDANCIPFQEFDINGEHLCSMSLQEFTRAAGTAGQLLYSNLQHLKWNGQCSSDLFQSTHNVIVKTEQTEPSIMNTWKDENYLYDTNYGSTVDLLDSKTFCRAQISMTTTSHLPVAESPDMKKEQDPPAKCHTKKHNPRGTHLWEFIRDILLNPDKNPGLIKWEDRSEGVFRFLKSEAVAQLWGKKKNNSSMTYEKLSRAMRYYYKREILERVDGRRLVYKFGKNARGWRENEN
How it was run: as §1

[7] = target: SPI1 (Homo sapiens, UniProt P17947 1-270)
How it was run: as §1

[8] = target: SPIB (Homo sapiens, UniProt Q01892 1-262)
How it was run: as §1

[9] = target: T6, ELK3 (Homo sapiens, UniProt P41970 1-407)
T6 sequence: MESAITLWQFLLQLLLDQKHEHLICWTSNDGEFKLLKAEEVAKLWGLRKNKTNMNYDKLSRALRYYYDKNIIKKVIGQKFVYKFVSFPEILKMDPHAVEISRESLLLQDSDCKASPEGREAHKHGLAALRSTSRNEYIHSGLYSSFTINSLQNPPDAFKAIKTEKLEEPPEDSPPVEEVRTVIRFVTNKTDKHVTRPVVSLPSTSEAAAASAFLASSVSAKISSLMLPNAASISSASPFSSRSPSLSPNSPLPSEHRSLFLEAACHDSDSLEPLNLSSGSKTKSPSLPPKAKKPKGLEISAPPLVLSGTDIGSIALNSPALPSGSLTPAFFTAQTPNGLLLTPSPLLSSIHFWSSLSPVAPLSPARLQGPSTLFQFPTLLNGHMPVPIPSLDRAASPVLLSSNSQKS
How it was run: as §1

[10] = target: T7, FEV (Homo sapiens, UniProt Q99581 1-238)
T7 sequence: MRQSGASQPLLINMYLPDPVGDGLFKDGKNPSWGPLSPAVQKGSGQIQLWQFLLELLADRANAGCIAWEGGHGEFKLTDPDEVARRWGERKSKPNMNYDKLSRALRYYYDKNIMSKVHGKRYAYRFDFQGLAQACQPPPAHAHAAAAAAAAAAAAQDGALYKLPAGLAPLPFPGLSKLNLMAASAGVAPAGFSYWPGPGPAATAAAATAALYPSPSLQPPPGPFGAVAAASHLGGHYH
How it was run: as §1

[11] = target: ETV5 (Homo sapiens, UniProt P41161 1-510)
How it was run: as §1

[12] = target: T8, SPIC (Homo sapiens, UniProt Q8N5J4 1-248)
T8 sequence: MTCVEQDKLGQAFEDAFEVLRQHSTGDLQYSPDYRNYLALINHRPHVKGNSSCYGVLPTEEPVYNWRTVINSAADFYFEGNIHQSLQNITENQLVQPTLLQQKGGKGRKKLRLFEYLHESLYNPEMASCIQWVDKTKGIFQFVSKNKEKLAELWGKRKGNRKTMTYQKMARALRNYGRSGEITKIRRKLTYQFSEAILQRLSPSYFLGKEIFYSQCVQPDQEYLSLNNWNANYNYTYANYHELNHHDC
How it was run: as §1

[13] = target: ELF4 (Homo sapiens, UniProt Q99607 1-663)
How it was run: as §1

[14] = target: ETV1 (Homo sapiens, UniProt P50549 1-477)
How it was run: as §1

[15] = target: T9, ERF (Homo sapiens, UniProt P50548 1-548)
T9 sequence: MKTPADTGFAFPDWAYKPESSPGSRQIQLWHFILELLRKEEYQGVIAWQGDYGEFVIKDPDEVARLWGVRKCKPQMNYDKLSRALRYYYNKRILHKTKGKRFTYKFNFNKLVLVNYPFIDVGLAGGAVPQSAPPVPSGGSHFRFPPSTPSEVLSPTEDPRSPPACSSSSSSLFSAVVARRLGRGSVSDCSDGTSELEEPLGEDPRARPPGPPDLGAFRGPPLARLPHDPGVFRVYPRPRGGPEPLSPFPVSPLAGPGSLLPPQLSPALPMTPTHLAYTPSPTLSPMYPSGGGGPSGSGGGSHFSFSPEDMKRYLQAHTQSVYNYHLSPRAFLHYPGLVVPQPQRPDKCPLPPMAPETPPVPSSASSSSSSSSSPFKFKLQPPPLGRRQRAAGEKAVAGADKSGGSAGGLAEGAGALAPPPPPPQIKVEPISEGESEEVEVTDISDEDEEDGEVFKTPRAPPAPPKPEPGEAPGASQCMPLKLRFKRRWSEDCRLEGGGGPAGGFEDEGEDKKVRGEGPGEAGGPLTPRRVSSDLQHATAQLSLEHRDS
How it was run: as §1

[16] = target: T10, ETV3L (Homo sapiens, UniProt Q6ZN32 1-361)
T10 sequence: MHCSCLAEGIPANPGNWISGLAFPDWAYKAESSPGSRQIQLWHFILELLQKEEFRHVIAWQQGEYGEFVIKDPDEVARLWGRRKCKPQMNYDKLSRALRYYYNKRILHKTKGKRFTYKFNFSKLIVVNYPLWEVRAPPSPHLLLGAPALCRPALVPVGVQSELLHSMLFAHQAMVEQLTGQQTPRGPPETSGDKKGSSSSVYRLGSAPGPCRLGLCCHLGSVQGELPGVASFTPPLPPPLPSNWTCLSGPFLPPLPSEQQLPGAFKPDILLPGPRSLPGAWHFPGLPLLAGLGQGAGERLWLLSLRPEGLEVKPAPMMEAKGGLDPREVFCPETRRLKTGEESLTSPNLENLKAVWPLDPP
How it was run: as §1

[17] = target: T11, ETS2 (Homo sapiens, UniProt P15036 1-469)
T11 sequence: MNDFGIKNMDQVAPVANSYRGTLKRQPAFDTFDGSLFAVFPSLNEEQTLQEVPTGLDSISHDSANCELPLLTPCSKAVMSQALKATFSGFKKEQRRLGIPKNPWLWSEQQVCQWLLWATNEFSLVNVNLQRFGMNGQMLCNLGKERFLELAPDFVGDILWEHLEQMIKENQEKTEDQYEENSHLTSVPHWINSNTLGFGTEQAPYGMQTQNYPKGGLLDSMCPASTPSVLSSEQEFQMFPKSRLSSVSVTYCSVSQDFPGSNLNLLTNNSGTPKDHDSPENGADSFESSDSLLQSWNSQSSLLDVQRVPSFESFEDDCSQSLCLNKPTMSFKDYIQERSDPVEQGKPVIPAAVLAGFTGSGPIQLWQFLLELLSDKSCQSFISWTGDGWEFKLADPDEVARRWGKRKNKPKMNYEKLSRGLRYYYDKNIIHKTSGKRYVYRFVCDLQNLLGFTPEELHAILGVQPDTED
How it was run: as §1

[18] = target: T12, SPDEF (Homo sapiens, UniProt O95238 1-335)
T12 sequence: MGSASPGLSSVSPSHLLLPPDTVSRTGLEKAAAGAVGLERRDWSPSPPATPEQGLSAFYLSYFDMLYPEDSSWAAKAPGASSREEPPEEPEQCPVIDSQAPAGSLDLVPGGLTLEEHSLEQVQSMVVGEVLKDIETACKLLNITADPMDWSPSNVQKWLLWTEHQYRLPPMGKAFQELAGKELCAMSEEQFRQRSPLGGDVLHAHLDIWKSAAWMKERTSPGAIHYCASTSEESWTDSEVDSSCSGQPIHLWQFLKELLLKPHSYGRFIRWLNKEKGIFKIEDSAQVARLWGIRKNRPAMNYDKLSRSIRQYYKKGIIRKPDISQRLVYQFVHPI
How it was run: as §1

[19] = target: T13, ETV3 (Homo sapiens, UniProt P41162-2 1-143)
T13 sequence: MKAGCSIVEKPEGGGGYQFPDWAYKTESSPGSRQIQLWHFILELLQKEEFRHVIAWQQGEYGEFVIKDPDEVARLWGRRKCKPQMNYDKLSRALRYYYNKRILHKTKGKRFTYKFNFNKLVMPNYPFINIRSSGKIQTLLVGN
How it was run: as §1

[20] = target: ETV6 (Homo sapiens, UniProt P41212 1-452)
How it was run: as §1

Chain of ETV6 (P41212 whole entry): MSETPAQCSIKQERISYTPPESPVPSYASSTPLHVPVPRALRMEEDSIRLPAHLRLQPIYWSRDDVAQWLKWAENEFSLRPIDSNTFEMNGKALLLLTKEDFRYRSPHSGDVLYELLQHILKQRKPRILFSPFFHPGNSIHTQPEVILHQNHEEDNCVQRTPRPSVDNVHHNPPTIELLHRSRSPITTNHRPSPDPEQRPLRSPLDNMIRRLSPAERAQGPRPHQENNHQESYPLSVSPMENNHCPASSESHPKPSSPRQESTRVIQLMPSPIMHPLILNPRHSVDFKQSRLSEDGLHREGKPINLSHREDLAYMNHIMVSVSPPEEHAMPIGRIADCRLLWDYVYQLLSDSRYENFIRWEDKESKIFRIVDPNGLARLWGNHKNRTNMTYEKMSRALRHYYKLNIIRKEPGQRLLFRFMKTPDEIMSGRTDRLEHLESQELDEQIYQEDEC
Chain of ETV1 (P50549 whole entry): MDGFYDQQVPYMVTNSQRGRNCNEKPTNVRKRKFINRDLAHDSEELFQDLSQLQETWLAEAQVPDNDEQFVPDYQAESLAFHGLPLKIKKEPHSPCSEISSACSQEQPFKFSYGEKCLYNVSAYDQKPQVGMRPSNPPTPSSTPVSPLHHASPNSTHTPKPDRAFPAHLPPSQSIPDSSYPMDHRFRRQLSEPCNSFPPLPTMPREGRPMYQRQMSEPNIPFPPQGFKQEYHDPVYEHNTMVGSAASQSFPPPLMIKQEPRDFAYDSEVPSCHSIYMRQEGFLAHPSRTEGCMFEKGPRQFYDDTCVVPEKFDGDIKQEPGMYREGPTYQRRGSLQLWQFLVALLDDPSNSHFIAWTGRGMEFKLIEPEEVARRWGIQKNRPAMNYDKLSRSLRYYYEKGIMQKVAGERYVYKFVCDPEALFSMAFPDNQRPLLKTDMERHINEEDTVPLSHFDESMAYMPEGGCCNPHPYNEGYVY
Chain of ELF1 (P32519 whole entry): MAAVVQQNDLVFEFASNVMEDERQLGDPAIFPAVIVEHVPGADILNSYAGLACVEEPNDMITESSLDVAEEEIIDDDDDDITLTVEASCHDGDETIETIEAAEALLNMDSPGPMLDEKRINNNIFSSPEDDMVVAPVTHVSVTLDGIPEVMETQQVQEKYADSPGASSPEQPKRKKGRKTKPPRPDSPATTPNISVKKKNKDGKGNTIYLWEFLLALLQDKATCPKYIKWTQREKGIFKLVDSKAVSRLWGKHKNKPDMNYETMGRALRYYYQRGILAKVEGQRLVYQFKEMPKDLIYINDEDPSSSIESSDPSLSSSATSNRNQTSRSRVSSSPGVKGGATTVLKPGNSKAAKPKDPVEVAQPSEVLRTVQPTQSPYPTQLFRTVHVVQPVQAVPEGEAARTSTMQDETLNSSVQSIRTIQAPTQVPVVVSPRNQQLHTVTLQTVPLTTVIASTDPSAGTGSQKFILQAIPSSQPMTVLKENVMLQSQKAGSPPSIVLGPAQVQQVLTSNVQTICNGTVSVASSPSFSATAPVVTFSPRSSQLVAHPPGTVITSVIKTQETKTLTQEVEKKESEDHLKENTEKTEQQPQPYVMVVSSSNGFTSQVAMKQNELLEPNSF
Chain of SPIB (Q01892 whole entry): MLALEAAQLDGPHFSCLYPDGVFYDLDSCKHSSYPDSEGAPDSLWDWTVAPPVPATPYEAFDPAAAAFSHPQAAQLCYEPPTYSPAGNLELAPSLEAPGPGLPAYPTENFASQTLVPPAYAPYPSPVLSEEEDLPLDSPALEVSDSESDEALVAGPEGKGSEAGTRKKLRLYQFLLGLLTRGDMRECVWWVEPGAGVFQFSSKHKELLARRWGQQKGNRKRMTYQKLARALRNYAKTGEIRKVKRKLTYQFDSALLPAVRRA
Chain of ETV5 (P41161 whole entry): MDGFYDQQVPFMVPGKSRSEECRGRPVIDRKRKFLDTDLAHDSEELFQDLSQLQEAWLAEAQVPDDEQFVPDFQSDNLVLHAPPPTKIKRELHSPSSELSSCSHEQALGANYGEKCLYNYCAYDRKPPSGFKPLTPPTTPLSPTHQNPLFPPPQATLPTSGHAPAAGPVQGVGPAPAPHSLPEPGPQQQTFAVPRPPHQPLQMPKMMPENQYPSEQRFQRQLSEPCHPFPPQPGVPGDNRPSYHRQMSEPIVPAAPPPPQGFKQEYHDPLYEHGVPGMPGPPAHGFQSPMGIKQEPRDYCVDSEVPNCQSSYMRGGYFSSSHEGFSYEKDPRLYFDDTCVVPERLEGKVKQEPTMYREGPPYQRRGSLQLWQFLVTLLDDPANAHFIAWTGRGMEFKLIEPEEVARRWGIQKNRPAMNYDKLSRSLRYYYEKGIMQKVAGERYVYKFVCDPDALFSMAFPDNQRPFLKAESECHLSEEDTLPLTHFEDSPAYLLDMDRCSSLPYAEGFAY
Chain of ELF4 (Q99607 whole entry): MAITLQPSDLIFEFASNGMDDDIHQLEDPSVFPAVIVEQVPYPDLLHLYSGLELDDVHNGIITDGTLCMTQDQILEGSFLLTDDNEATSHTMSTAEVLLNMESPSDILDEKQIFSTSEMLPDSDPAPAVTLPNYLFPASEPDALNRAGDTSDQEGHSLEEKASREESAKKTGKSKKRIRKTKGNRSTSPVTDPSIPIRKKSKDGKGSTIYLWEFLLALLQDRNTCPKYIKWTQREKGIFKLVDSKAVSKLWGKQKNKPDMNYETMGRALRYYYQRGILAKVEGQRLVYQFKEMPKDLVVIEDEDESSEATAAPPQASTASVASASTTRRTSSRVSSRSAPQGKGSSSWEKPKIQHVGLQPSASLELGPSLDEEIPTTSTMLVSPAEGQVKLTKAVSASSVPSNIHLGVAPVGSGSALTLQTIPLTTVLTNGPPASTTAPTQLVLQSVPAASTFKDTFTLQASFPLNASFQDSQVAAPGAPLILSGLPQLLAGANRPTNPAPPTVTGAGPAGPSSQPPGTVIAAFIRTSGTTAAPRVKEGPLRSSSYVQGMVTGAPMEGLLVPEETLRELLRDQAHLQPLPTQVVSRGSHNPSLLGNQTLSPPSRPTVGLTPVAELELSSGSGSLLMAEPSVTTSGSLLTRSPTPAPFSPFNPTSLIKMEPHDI

For CGTCGC, the binding signal [1] was 1.31 fold enrichment (6-mer frequency, TF over GST control), the binding signal [2] was 1.2 fold enrichment (6-mer frequency, TF over GST control) and the binding signal [3] was 1.24 fold enrichment (6-mer frequency, TF over GST control). The binding signal [4] was 1.19 fold enrichment (6-mer frequency, TF over GST control), the binding signal [5] was 1.21 fold enrichment (6-mer frequency, TF over GST control) and the binding signal [6] was 1.14 fold enrichment (6-mer frequency, TF over GST control). The binding signal [7] was 1.21 fold enrichment (6-mer frequency, TF over GST control), the binding signal [8] was 1.25 fold enrichment (6-mer frequency, TF over GST control) and the binding signal [9] was 1.09 fold enrichment (6-mer frequency, TF over GST control). For the same sequence, the binding signal [10] was 1.14 fold enrichment (6-mer frequency, TF over GST control), the binding signal [11] was 1.12 fold enrichment (6-mer frequency, TF over GST control) and the binding signal [12] was 1.07 fold enrichment (6-mer frequency, TF over GST control). For the same sequence, the binding signal [13] was 1.06 fold enrichment (6-mer frequency, TF over GST control), the binding signal [14] was 1.3 fold enrichment (6-mer frequency, TF over GST control) and the binding signal [15] was 1.3 fold enrichment (6-mer frequency, TF over GST control). The binding signal [16] was 1.13 fold enrichment (6-mer frequency, TF over GST control), the binding signal [17] was 1.14 fold enrichment (6-mer frequency, TF over GST control) and the binding signal [18] was 1.24 fold enrichment (6-mer frequency, TF over GST control). The binding signal [19] was 1.2 fold enrichment (6-mer frequency, TF over GST control) and the binding signal [20] was 1.2 fold enrichment (6-mer frequency, TF over GST control).
